Results from PubChem BioAssay (NCI).
The panel holds about 83,000 compounds, 20% with a hit somewhere; the sample as a whole holds those more often.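 Single-dose data. Exposure time 48 hours. Values below 10 considered active.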 Calls of active or inactive are those of the source.

Tested on: KM12 colon
Assay: NCI-60 one-dose screen, 48 h (100 = growth as untreated, 0 = no growth, -100 = all killed)
Conditions: 10 µM unless noted

| SMILES | growth |
| --- | --- |
| Cc1cccc2c1NC(=O)C2(c1ccc(O)cc1)c1ccc(O)cc1 | 60.1% (inactive) |
| Cc1ccc(Cl)cc1Nc1nc(C(F)(F)F)ccc1C(=O)N/N=C/c1cccnc1 | 34.7% (inactive) |
| C=CCc1c2c(c(OC)c3ccoc13)C(=O)/C(=C/c1ccccc1OC)O2 | 46.8% (inactive) |
| COC(=O)c1cc(-c2ccc(S(C)(=O)=O)cc2)[nH]c1N/N=C/c1c(Cl)cccc1Cl | 20.6% (inactive) |
| Cn1cc(-c2csc(-c3c[nH]c4ccc(Br)cc34)n2)c2cnccc21 | -79.9% (active) |
| O=C(N/N=C/c1ccc(F)cc1)c1ccc(C(F)(F)F)nc1Nc1cccc(C(F)(F)F)c1 | -4.29% (active) |
| N#Cc1c(N)nnn1Cc1cc(=O)oc2c1ccc1ccccc12 | 103% (inactive) |
| CN(CCOc1ccc(C#N)cc1)CCOc1ccc(C#N)cc1 | 71.4% (inactive) |
| CCOc1nc(-c2ccccc2)cc2c(O)c(C(=O)NN)[nH]c(=O)c12 | 104% (inactive) |
| COC(=O)c1c2c(c(C)[n+]([O-])c1C)C(=O)C=C(NCc1ccc(OC)cc1)C2=O | -3.93% (active) |
| CCCCN1C(=O)/C(=c2\sc3n(c2=O)C2C(NN=3)N(CC)C(=O)N2CC)c2ccccc21 (stereo not given) | 16.1% (inactive) |
| Nc1ncnc2c1N=C(c1ccc3c(c1)OCO3)CC(c1ccc([N+](=O)[O-])cc1)N2 (stereo not given) | 78.4% (inactive) |
| COC(=O)c1c2c(c(C)[n+]([O-])c1C)C(=O)C=C(NCc1ccc(Br)cc1)C2=O | -11.3% (active) |
| COc1ccc(C(=S)N2CCN(c3ccccc3Cl)CC2)cc1OC | 123% (inactive) |
| CCOC(=O)c1nc(Nc2ccc(NC(=O)Nc3ccc(F)cc3)cc2)c2ccccc2n1 | 102% (inactive) |
| CC(C)n1cnc2c(=S)nc[nH]c21 | 102% (inactive) |
| COc1cc(-c2cc(-c3ccc(N(C)C)cc3)nc(N3CCC(O)CC3)c2C#N)cc(OC)c1OC | -0.387% (active) |
| O=C(c1ccc(-c2ccccc2)cc1)c1ccc([N+](=O)[O-])cc1 | 97% (inactive) |
| O=C(Nc1cccc([N+](=O)[O-])c1)c1cc2ccccc2cc1O | -10.3% (active) |
| O=C1c2cccc(NCCN=Cc3cc(O)ccc3O)c2C(=O)c2c(NCCN=Cc3cc(O)ccc3O)cccc21 | -71.3% (active) |

| SMILES | growth |
| --- | --- |
| CN(Cc1ccc(C(F)(F)F)cc1)CC(O)C(=O)Nc1ccc(Cl)cc1 (stereo not given) | -36.1% (active) |
| O=[N+]([O-])c1ccc(N/N=C(/C(=N/Nc2ccc([N+](=O)[O-])cc2)c2ccccc2)c2ccccc2)cc1 | 106% (inactive) |
| Cc1c(-n2nnc(-c3nc4ccccc4s3)c2N)c(=O)n(-c2ccccc2)n1C | 106% (inactive) |
| Cc1cc(N)c2cc(NC(=O)/C=C\c3ccccc3Cl)ccc2n1 | -83.8% (active) |
| C=C1C(=O)O[C@H]2[C@H]1CC/C(COC(=O)CCSCCC(=O)OC/C1=C/CC[C@@]3(C)O[C@H]3[C@H]3OC(=O)C(=C)[C@@H]3CC1)=C\CC[C@@]1(C)O[C@@H]21 | 34.3% (inactive) |
| COc1cc(CNS(=O)(=O)c2ccc(C)cc2)ccc1OCc1cn(-c2ccc(Br)cc2)nn1 | 103% (inactive) |
| CCn1c(SCC(=O)c2ccc(Br)cc2)nnc1-c1ccncc1 | 106% (inactive) |
| Cc1ccc(-n2c(=S)[nH]c3sc4c(c3c2=O)CCC(=O)C4)cc1 | 41.7% (inactive) |
| C#Cc1cccc(Nc2ncnc3ccc(-c4cnc(N)nc4)cc23)c1 | 68.6% (inactive) |
| CCCCN[C@H]1CC[C@@]2(C)[C@@H](CC[C@@]3(C)[C@H]2[C@H](O)C[C@H]2/C(=C(\CCC=C(C)C)C(=O)OC)[C@@H](OC(C)=O)C[C@@]23C)[C@@H]1C | 104% (inactive) |
| Fc1cc(F)cc(C(c2c[nH]c3ccccc23)c2c[nH]c3ccccc23)c1 | 97.5% (inactive) |
| C#CCOc1cccc(Nc2ncnc3c(NC(=O)C=C)cccc23)c1 | 9.96% (active) |
| COc1cc(CNS(=O)(=O)c2ccc(C)cc2)ccc1OCc1cn(-c2ccc(F)cc2)nn1 | 97.6% (inactive) |
| CCc1ccc(C(=O)/C=C/C23c4ccccc4C(c4ccccc42)C2C(=O)NC(=O)C23)cc1 (stereo not given) | 11.2% (inactive) |
| Nc1ncnc2c1N=C(c1ccc(Cl)cc1)CC(c1ccc3c(c1)OCO3)N2 (stereo not given) | 103% (inactive) |
| Cc1ccc(S(=O)(=O)N2CCCC2CO)cc1 (stereo not given) | 104% (inactive) |
| CC(=O)Nc1nc2ccc(NS(=O)(=O)c3cccc4c(N(C)C)cccc34)cc2[nH]1 | 55.1% (inactive) |
| COC(C(=O)[C@@H](O)[C@@H](C)O)[C@@H]1Cc2cc3cc(O[C@H]4C[C@@H](O[C@H]5C[C@@H](O)[C@H](O)C(C)O5)[C@H](O)C(C)O4)c(C)c(O)c3c(O)c2C(=O)[C@H]1O[C@H]1C[C@@H](O[C@H]2C[C@@H](O[C@H]3C[C@@H](O)[C@H](OC)C(C)O3)[C@@H](O)C(C)O2)[C@H](O)C(C)O1 (stereo not given in full) | 13.7% (inactive) |
| Cc1nn(-c2ccccc2)c(Oc2ccccn2)c1-c1nc2ccccc2s1 | 87.6% (inactive) |
| CC(C)(C)n1cc(-c2ccnc(NCCNS(=O)(=O)c3cccc4ccccc34)c2)c(-c2cccc(F)c2)n1 | -14% (active) |
